Measured values reported in the supplement of paper PMC12636033.
± gives the standard deviation of the averaged measurements. In all, about 33,000 sequences were measured (“E-score (rank enrichment, -0.5 to 0.5)”: median about -0.0075, highest 2% from about 0.23 on). The full list was thinned out, with the highest values kept by preference.

The sequences below were run on WT Max(13-93) synthetic (M65Nle) (assay: PBM 8-mer E-score (E-score (rank enrichment, -0.5 to 0.5)); higher = stronger preferential binding).
Method: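 Protein binding microarray (universal PBM chip covering all 10-mers in fixed probe flanks) with chemically synthesized human Max(13-93) bHLH-LZ analogs (not full-length Max) bearing noncanonical residues (hArg, Tha, Aib, Nle at 65) and aromatic Cys staples. Read-out per 8-mer (and its reverse complement): E-score (rank-based enrichment, -0.5 to 0.5) and Z-score of median probe intensity.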
CAAATTCA was tested, and the “PBM 8-mer E-score” value was -0.0652 ± 0.032. CTCCTGTC was tested, and the “PBM 8-mer E-score” value was -0.0511 ± 0.018. ATGGTTTA was tested, and the “PBM 8-mer E-score” value was 0.161 ± 0.047. For AATAAAAG, the “PBM 8-mer E-score” value was 0.206 ± 0.037. For ACACGCGA, the “PBM 8-mer E-score” value was 0.157 ± 0.042. With TTAAATAA the “PBM 8-mer E-score” value was 0.12 ± 0.035. With ATTAAATA the “PBM 8-mer E-score” value was 0.174 ± 0.085. GAAAACAC was tested, and the “PBM 8-mer E-score” value was 0.0469 ± 0.11. With AGGCGCTG the “PBM 8-mer E-score” value was -0.0811 ± 0.026. In the case of ACGTGGAT, the “PBM 8-mer E-score” value is reported as 0.383 ± 0.044. For AACAGCCA, the “PBM 8-mer E-score” value was 0.0334 ± 0.032. ACCTCAAT was tested, and the “PBM 8-mer E-score” value was -0.0496 ± 0.16. With TAAACATA the “PBM 8-mer E-score” value was 0.299 ± 0.0097. GATATTAC was tested, and the “PBM 8-mer E-score” value was 0.237 ± 0.02. With ATATGATA the “PBM 8-mer E-score” value was 0.302 ± 0.013. For CTGCTGTA, the “PBM 8-mer E-score” value was -0.271 ± 0.066. In the case of CATTCCGA, the “PBM 8-mer E-score” value is reported as 0.0189 ± 0.04. With GAGCCGGC the “PBM 8-mer E-score” value was -0.26 ± 0.041. For CCGCCGAA, the “PBM 8-mer E-score” value was -0.156 ± 0.022. GCATATGA was tested, and the “PBM 8-mer E-score” value was 0.138 ± 0.034. In the case of CATACAAC, the “PBM 8-mer E-score” value is reported as 0.162 ± 0.012. For GGCTGCCC, the “PBM 8-mer E-score” value was -0.212 ± 0.043. With AATGGAAG the “PBM 8-mer E-score” value was 0.0617 ± 0.11. In the case of GAAAACAA, the “PBM 8-mer E-score” value is reported as 0.206 ± 0.059. ACCCACGC was tested, and the “PBM 8-mer E-score” value was 0.113 ± 0.11. In the case of AGCATGCA, the “PBM 8-mer E-score” value is reported as 0.335 ± 0.016. With ACTAAAAT the “PBM 8-mer E-score” value was 0.073 ± 0.087. In the case of AACATGGC, the “PBM 8-mer E-score” value is reported as 0.118 ± 0.02. For ACACGTGC, the “PBM 8-mer E-score” value was 0.4859 ± 0.0013. For AGTAGACC, the “PBM 8-mer E-score” value was -0.143 ± 0.07. CCGCCCCG was tested, and the “PBM 8-mer E-score” value was 0.236 ± 0.075. For CGTGGGGC, the “PBM 8-mer E-score” value was 0.119 ± 0.11. In the case of ATACTATA, the “PBM 8-mer E-score” value is reported as 0.22 ± 0.019. In the case of ACAAAATC, the “PBM 8-mer E-score” value is reported as 0.106 ± 0.0076. With AGACGTGC the “PBM 8-mer E-score” value was -0.0899 ± 0.02. For CGCATGCA, the “PBM 8-mer E-score” value was 0.175 ± 0.029. With CTGGGTAC the “PBM 8-mer E-score” value was -0.201 ± 0.15. AGGGAATC was tested, and the “PBM 8-mer E-score” value was -0.0163 ± 0.031. For CAAGGCCA, the “PBM 8-mer E-score” value was 0.0607 ± 0.0078. For GTGTGAAA, the “PBM 8-mer E-score” value was 0.1684 ± 0.00099. In the case of AGCGACAT, the “PBM 8-mer E-score” value is reported as 0.113 ± 0.056. With CTTTGTTC the “PBM 8-mer E-score” value was 0.0437 ± 0.024. With AACGAAGC the “PBM 8-mer E-score” value was -0.00685 ± 0.13. For ATTTATAC, the “PBM 8-mer E-score” value was 0.188 ± 0.078. In the case of TATCATAA, the “PBM 8-mer E-score” value is reported as 0.239 ± 0.1. CCTCAACG was tested, and the “PBM 8-mer E-score” value was -0.187 ± 0.062. ACGTAACT was tested, and the “PBM 8-mer E-score” value was -0.0612 ± 0.056. In the case of CAATGGAG, the “PBM 8-mer E-score” value is reported as 0.0245 ± 0.12. In the case of ACATCACA, the “PBM 8-mer E-score” value is reported as 0.237 ± 0.015. In the case of ATCTTTTG, the “PBM 8-mer E-score” value is reported as 0.00161 ± 0.044. For GAATTCTA, the “PBM 8-mer E-score” value was -0.07 ± 0.14. With AGACAGCG the “PBM 8-mer E-score” value was -0.103 ± 0.063. For AACATGGT, the “PBM 8-mer E-score” value was 0.052 ± 0.061. In the case of TAAAAACA, the “PBM 8-mer E-score” value is reported as 0.25 ± 0.0036. In the case of GCTTTTTA, the “PBM 8-mer E-score” value is reported as 0.237 ± 0.16. In the case of AGTCTGTG, the “PBM 8-mer E-score” value is reported as -0.264 ± 0.097. CAAACAGG was tested, and the “PBM 8-mer E-score” value was 0.0276 ± 0.019. CAGTGAGC was tested, and the “PBM 8-mer E-score” value was -0.263 ± 0.02. In the case of ATGACACC, the “PBM 8-mer E-score” value is reported as 0.159 ± 0.048. For AACGTGGT, the “PBM 8-mer E-score” value was 0.282 ± 0.0092. In the case of TAGGTGCA, the “PBM 8-mer E-score” value is reported as 0.0931 ± 0.075. In the case of TTCATAAA, the “PBM 8-mer E-score” value is reported as 0.0506 ± 0.062. In the case of GAAAATGA, the “PBM 8-mer E-score” value is reported as 0.0385 ± 0.12. For ACGTGTTG, the “PBM 8-mer E-score” value was 0.378 ± 0.067. In the case of TATGATAA, the “PBM 8-mer E-score” value is reported as 0.201 ± 0.065. In the case of CTGTGAAA, the “PBM 8-mer E-score” value is reported as 0.00343 ± 0.13. In the case of ATAGCTAA, the “PBM 8-mer E-score” value is reported as -0.104 ± 0.047. For CTAGACGC, the “PBM 8-mer E-score” value was -0.0678 ± 0.01. In the case of GTTTAAAC, the “PBM 8-mer E-score” value is reported as 0.254 ± 0.0084. In the case of CATAATAG, the “PBM 8-mer E-score” value is reported as 0.241 ± 0.027. ATCACTGA was tested, and the “PBM 8-mer E-score” value was -0.0485 ± 0.06. With CGTATTCC the “PBM 8-mer E-score” value was -0.096 ± 0.036. For AATCGATC, the “PBM 8-mer E-score” value was -0.232 ± 0.024. ACAATCAC was tested, and the “PBM 8-mer E-score” value was 0.28 ± 0.016. For AGGTGATA, the “PBM 8-mer E-score” value was -0.0245 ± 0.055. With AACGTGAT the “PBM 8-mer E-score” value was 0.268 ± 0.014. With ACCACCTC the “PBM 8-mer E-score” value was 0.0118 ± 0.00067. For ACGTGAGG, the “PBM 8-mer E-score” value was 0.1604 ± 0.0013. For CGAGGCCG, the “PBM 8-mer E-score” value was -0.243 ± 0.075. With CTGTGCAC the “PBM 8-mer E-score” value was -0.091 ± 0.017. In the case of ATAAAAAA, the “PBM 8-mer E-score” value is reported as 0.19 ± 0.044. In the case of AACGGTAT, the “PBM 8-mer E-score” value is reported as 0.0275 ± 0.051. For AGCGTGCG, the “PBM 8-mer E-score” value was 0.0436 ± 0.017. In the case of ATCACGAA, the “PBM 8-mer E-score” value is reported as 0.0216 ± 0.013. With ATCATATA the “PBM 8-mer E-score” value was 0.204 ± 0.012. With AGTCGGTC the “PBM 8-mer E-score” value was -0.181 ± 0.0094.
